Compound activity deposited in PubChem BioAssay by The Scripps Research Institute Molecular Screening Center.
DAX1 inh-1 – DAX1 (NR0B1) inhibitors, primary screen, cell-based, HEK293, Gal4-DAX1, luciferase luminescence; Nuclear receptor subfamily 0 group B member 1 (Homo sapiens), P51843; HEK293 Gal4-DAX1 luciferase reporter; inhibition, % at 6.75 µM; 0.99% of 340,000 active; AID 504766, 2011;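 active = inhibition above the mean over all tested compounds plus 3 SD, cut at about 4.2% in these data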;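 note: 0% = DAX1-transfected cells with DMSO and 100% = empty-vector control cells with DMSO; inhibition shows as a rise in luminescence from relieved DAX1 repression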
Target sequence (P51843 207-470 limits assumed): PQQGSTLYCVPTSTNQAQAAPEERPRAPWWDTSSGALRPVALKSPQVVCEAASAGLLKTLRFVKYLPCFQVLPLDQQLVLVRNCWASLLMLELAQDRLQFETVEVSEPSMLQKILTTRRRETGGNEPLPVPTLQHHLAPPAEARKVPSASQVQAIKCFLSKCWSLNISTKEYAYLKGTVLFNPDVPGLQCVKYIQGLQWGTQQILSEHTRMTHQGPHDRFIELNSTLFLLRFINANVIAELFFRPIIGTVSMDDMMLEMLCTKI
hcDAF-12 act – H. contortus DAF-12 nuclear receptor activators, primary screen, cell-based, luminescence, HEK293, lit1-tk-luc reporter | HEK293 hcDAF-12 lit1-tk-luc reporter; 0% DMSO, 100% Δ7-dafachronic acid | activation, % at 6.8 µM | 1.4% of 370,000 active;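 active = activation above the mean of all tested compounds plus 3 SD, cut at about 5.5% in these data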;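 note: 100% = response to 3 µM Δ7-dafachronic acid high control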
hgDAF12 agonist – H. glycines DAF-12 receptor agonists, primary screen, cell-based, luminescence, HEK293, GAL4 fusion, UAS-luciferase; HEK293 GAL4-hgDAF12 UAS-luciferase reporter, agonist luminescence; normalized to butyrate control; activation, % at 6.8 µM; 1.8% of 370,000 active; AID 687014, 2013;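 active = activation above a cutoff set at the mean of all screened compounds plus 3 SD, cut at about 10% in these data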;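 note: 0% = DMSO wells and 100% = sodium butyrate wells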
SMARCA2 act – SMARCA2 (BRM) function activators, primary screen, cell-based, luminescence, high throughput; MG213 cells, MMTV-luciferase reporter, dexamethasone, overnight; activation, % at 9.1 µM; 1% of 370,000 active; in the data active = activation above about 7.8%;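 note: 0% = vehicle wells and 100% = reference activator wells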
DAX1 inh-2 – DAX1 (NR0B1) inhibitors on StAR promoter, primary screen, cell-based, luminescence, SF-1 (NR5A1), full-length DAX-1. inhibition, % at 6.8 µM. 1.1% of 370,000 active. HEK293T StAR-luciferase reporter, SF-1/DAX-1 repression relief. AID 652010, 2013;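 active = inhibition above the mean over all tested compounds plus 3 SD, cut at about 3.6% in these data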;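 note: 0% = DAX-1 cells with DMSO and 100% = cells lacking DAX-1 with DMSO; higher inhibition means more luminescence from relief of DAX-1 repression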
ssDAF12 agonist – S. stercoralis DAF-12 nuclear receptor activators, primary screen, cell-based, luminescence, HEK293, GRIP1 co-expression, lit1-tk-luc; Nuclear hormone receptor DAF-12 (Strongyloides stercoralis); HEK293 ssDAF-12/GRIP1 lit1-tk-luc reporter; % of 3 µM dafachronic acid response; activation, % at 6.8 µM; 1% of 370,000 active;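 active = activation above the mean over all tested compounds plus 3 SD, cut at about 0.9% in these data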;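 note: 0% = DMSO-only wells and 100% = 3 µM delta7-dafachronic acid wells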
SMARCA2 conf – SMARCA2 (BRM) function activators, confirmation, cell-based, luminescence, triplicate; shares compounds with SMARCA2 act; MG213 cells, MMTV-luciferase with dexamethasone, overnight; MG213 cells expressing E1A, Rb sequestered; DMSO wells 0%, reference activator 100%; activation, % at 9.1 µM; 30% of 3,500 active; AID 652260, 2013;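 active = activation above its plate's cutoff, the mean activation of tested wells plus 3 SD, cut at about 7.9% in these data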
GAL4-VP16 Luc – GAL4-VP16 luciferase reporter activation, counter-screen for SMARCA2 (BRM) activator project, cell-based, pG5luc, luminescence, high throughput. AID 686939, 2013. HEK293 GAL4-VP16 pG5luc reporter; scaled: DMSO wells 0%, SAHA wells 100%. 41% of 3,500 active. shares compounds with SMARCA2 act. activation, % at 9.1 µM;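 active = activation above the solvent-only control well mean plus 3 SD, averaged across control plates, cut at about 5.2% in these data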
* = called active by the depositor; · = not tested or not shown. An excerpt weighted towards active compounds, which were near 4.8% of everything screened.

SMILES	DAX1 inh-1	hcDAF-12 act	hgDAF12 agonist	SMARCA2 act	DAX1 inh-2	ssDAF12 agonist	SMARCA2 conf	GAL4-VP16 Luc
COc1ccc2c(c1)[nH]c1c(=O)n(Cc3ccncc3)cnc12	0	-2	8	8.6*	1	0	3	1
CC(C)c1ccc(NC2CCCN(C(=O)CCCn3cncn3)C2)cc1 (stereo unspecified)	0	-1	2	0	0	-1	·	·
O=C(COc1ccc2c(c1)oc(=O)c1ccccc12)N[C@@H](Cc1c[nH]c2ccccc12)C(=O)O	-2	0	2	1	0	-2	·	·
COc1cc(OC)cc(C(=O)N[C@H](C(=O)NC23CC4CC(CC(C4)C2)C3)C(C)C)c1	0	-2	-1	9.9*	-1	-1	1	0
CC(=O)c1ccc(NCCCN2CCC(C(O)(c3ccccc3)c3ccccc3)CC2)cc1	·	0	0	9.6*	1	-1	1	1
COc1ccc(CCN(Cc2ccccn2)C(=S)Nc2ccccc2Cl)cc1OC	0	-1	0	-3	-2	-2	·	·
CCc1cc(-c2cnnn2Cc2ccc3ccccc3c2)ccc1-c1cn(CC(C)C)nn1	-1	0	-2	0	0	-1	·	·
Brc1cccc(Nc2nc(-c3cccnc3)cs2)c1	0	5	10	8.6*	-1	1	7	6.0*
C=CCN(c1ccccc1)S(=O)(=O)c1ccc2c(c1)oc(=O)n2C	0	0	4	-1	2	-1	·	·
CCN(CC)c1ccc(C(=O)NN)cc1	0	-1	2	2	-2	-1	·	·
O=C(/C=C/c1ccccc1Cl)Nc1cccc(S(=O)(=O)NC2=NCCCCC2)c1	-1	-3	2	1	0	-1	·	·
COC(=O)Nc1nnc(-c2ccc(OC)cc2)s1	3	1	13*	8.1*	1	0	6	5.2*
CCOC(=O)c1csc(-c2ccc3c(c2)CCO3)n1	·	2	10	16*	2	-1	3	6.7*
COc1ccc(Nc2ncnc3ccccc23)c(OC)c1	-1	-1	2	9.0*	0	-1	-2	0
Cn1c(SCC(=O)c2ccc(F)cc2)nc2cccnc21	-1	-1	0	-1	0	-1	·	·
O=C(C=Cc1cccc(Cl)c1)c1ccccc1	0	0	3	10*	-2	0	2	2
CC(NC(=O)c1noc2c1CCCCC2)c1ccccc1 (stereo unspecified)	0	0	2	0	1	0	·	·
O=c1c2cc(NC(=S)NC3CC3)ccc2nc2n1CCCCC2	-1	1	2	2	1	-2	·	·
O=C(c1cccc(Br)c1)N1CCN(C(=O)c2cccc(Br)c2)CC1	-1	-1	0	8.8*	0	-1	1	-1
Cc1cc(C)nc(N/N=C/c2cccc(Cl)c2)n1	1	-1	5	2	0	-1	·	·
CNC(=O)c1ccccc1S(=O)(=O)c1ccccc1C#N	0	0	0	-1	1	-1	·	·
c1ccc(N2CCN(c3cccc(-c4cc5ccccc5s4)n3)CC2)nc1	·	-2	2	2	-1	-1	·	·
Cc1ccc(-n2c(=O)cc(N3CCC(C)CC3)[nH]c2=O)cc1	1	-1	0	8.2*	0	-2	-2	-1
Cc1ccc(NC(=O)CSc2nc3ccccc3c(=O)n2CCCN2CCCCC2)cc1C	-1	2	7	13*	1	-1	6	3
COc1ccc(NC(=O)c2sccc2C)cn1	0	1	4	14*	3	0	3	2
SMILES	DAX1 inh-1	hcDAF-12 act	hgDAF12 agonist	SMARCA2 act	DAX1 inh-2	ssDAF12 agonist	SMARCA2 conf	GAL4-VP16 Luc
O=S(=O)(NCc1ccc(Cl)cc1)NCc1ccccc1F	0	-1	3	0	0	-1	·	·
Cc1ccccc1NS(=O)(=O)c1csc(C(N)=O)c1	3	1	1	-2	0	-1	·	·
O=C(CSc1cccc[n+]1[O-])Nc1ccccc1Oc1ccccc1	-1	-2	-3	8.4*	1	-1	10*	2
CCCn1c2ccccc2c2cc(C(=O)O)ccc21	2	0	2	-2	0	-1	·	·
CC(=O)c1c(C)[nH]c(C(=O)Nc2cccnc2)c1C	2	-1	3	2	0	-1	·	·
CCN(CC)CCCNC(=O)c1cc2c(Cl)nc3ccccc3c2s1	2	3	3	18*	1	-1	23*	1
Cc1ccc(CSCC(Nc2ccc(C(=O)O)cc2[N+](=O)[O-])C(=O)O)cc1 (stereo unspecified)	-1	-2	-2	9.0*	0	-1	0	-1
COC(=O)[C@]12C[C@H](CC(=O)NCc3ccccc3)C(=O)N(Cc3ccccc3)C1=C[C@H](C1CCCC1)O[C@@H]2C	·	-2	-2	-4	0	0	·	·
Cc1cccc(-c2cc3nc(C)cc(=O)n3[nH]2)c1	1	5	7	9.2*	2	1	5	6.7*
COCc1cc(C)nc(OCC(=O)N/N=C/c2ccc(-c3cc([N+](=O)[O-])ccc3C)o2)c1C#N	0	1	1	-2	0	-1	·	·
Oc1ccc(Nc2nc(N3CCCC3)c3ccccc3n2)cc1	-3	-2	0	10*	-1	-1	27*	-1
O=P(O)(O)C(O)C(F)(F)C(F)(F)C(F)(F)C(F)F (stereo unspecified)	0	-1	-4	-3	-1	-1	·	·
[O-]C(=C(C(=S)Nc1cccc2ccccc12)[n+]1ccccc1)c1ccc2c(c1)OCCO2	-4	·	·	·	·	·	·	·
